This note sets out measurements from PubChem BioAssay AID939 (National Center for Advancing Translational Sciences (NCATS), 2007).

Inconclusive results are not listed. The source made the active and inactive calls. Calls come from the whole dose curve; as a rule, active = well fitted activation curve with a large enough effect in the main read-out, with a control signal flat; inconclusive = small, poorly fitted or top-dose-only effect, or effect the other way, or a change in a side signal; inactive = no such curve, though single readings can be large or run the other way.
Potency is the fitted concentration of half-maximal effect.

System in the first assay: not listed separately
Put plainly: Confirmation Concentration-Response Assay for Agonists of the Thyroid Stimulating Hormone Receptor. For activation: % of control where 0% means no effect. The following applies: HEK293 TSHR-CNG cells, membrane potential dye, cAMP; measured here: parental HEK293 counter-screen max. The text has this: (§1) NIH Chemical Genomics Center [NCGC] NIH Molecular Libraries Screening Centers Network [MLSCN] MLSCN Grant: 1 X01 MH080680-01 PI Name: Dr. Marvin Gershengorn, NIH NCGC Assay Overview: Thyroid Stimulating Hormone Receptor TSH is an alpha/beta heterodimeric glycoprotein hormone secreted from the anterior pituitary gland which belongs to the glycoprotein hormone family. The actions of TSH are mediated by a seven-transmembrane receptor, which upon TSH binding couples preferentially to the G-alpha (s) protein (Gs), resulting in activation of adenylate cyclase and increase in cyclic adenosine 3', 5' monophosphate (cAMP). The TSH receptor (THSR) is mainly expressed in thyroid follicular cells and regulates their growth and function. Recombinant TSH is used to activate TSHR in patients with thyroid cancer receiving thyroid hormone suppression therapy and to screen for residual tumor after surgery, but it is expensive and must be administered intramuscularly. An orally active small molecule TSHR agonist would serve as an invaluable research tool for studying TSHR pharmacology and physiology, and would have multiple advantages in therapeutic settings. However, no selective small molecule agonist of the TSH receptor exists, and no small molecule screen for TSHR agonists has ever been reported. This cell based assay utilized a cyclic nucleotide gated ion channel (CNG) as a biosensor for cAMP induction by potential TSHR agonists. TSHR cell line HEK 293 cells stably expressing the TSHR as well as a modified CNG were purchased from BD biosciences. Stimulation of cAMP production causes the CNG to open and subsequent membrane depolarization to occur. A fluorescent membrane potential dye (BD biosciences) was utilized to detect cAMP stimulation in TSHR cells. The cells were maintained in DMEM medium (Invitrogen) containing 10 % FBS (Hyclone), 100 units/ml Penicillin, 100 ug/ml Streptomycin (Invitrogen), and 250 ug/ml Geneticin (Invitrogen) and 1 ug/ml Puromycin (Invitrogen) at 37C in 5% CO2. HEK 293 cells expressing CNG but without TSHR (parental cells) were used in concert to control for compounds signaling through endogenous receptors and targets of HEK 293 cells.
(§2) NCGC Assay Protocol Summary: High Throughput Screening. Freshly passaged cells (TSHR or parental) were dispensed into 1536-well assay plates at 4 ul/well in DMEM containing phenol red (Invitrogen), 10% FCS (Hyclone), and 100 units/ml Penicillin, 100 ug/ml Streptomycin (Invitrogen) and incubated at 37 C with 5% CO2 for 20 to 36 hrs before the robotic screening. The screen was initiated by addition of 4 ul/well membrane potential dye containing 100 uM RO 20-1724 (Sigma Aldrich), followed by 60 min incubation at room temperature to allow for dye equilibration across the cell membrane. 23 nl/well compound or control was then added to the assay plates, which were incubated for additional 30 min before reading a Envision fluorescence plate reader (Perkin Elmer) in bottom-read mode for fluorescence intensity (emission at 590 nm). Keywords: Thyroid-stimulating hormone TSH, TSHR, TSHR agonist, quantitative high throughput screening, qHTS, HTS, probe identification, CNG, cAMP, cyclic nucleotide gated ion channel PubChem
In the case of `O=c1[nH]c(=O)n(Cc2ccco2)c(O)c1C=NC1CC1`, the max response was 5.23%.
Consider `CN(C)c1ccc(CN2CC=C(c3ccc(F)cc3)CC2)cc1`, for which the max response amounted to 5.57%.
The same measure, in the same setting: the figure for `C=CCN1C(=O)C2(C(C(=O)OCC)=C(N)Oc3c2c(=O)oc2ccccc32)c2ccccc21` (centres undefined) is -4.89%.
With `O=C(Nc1nc2ccccc2n1CCN1CCCC1)c1ccc(Cl)cc1`, the max response is -11%.
Still for that read-out and setting: in the case of `CCOC(=O)C1=C(C)OC(N)=C(C(=O)OC)C12C(=O)Nc1ccc(Br)cc12` (centres undefined) it was -4.55%; in that of `CCC(=NCC1CCCO1)c1c(O)n(Cc2ccccc2)c(=O)[nH]c1=O` (centres undefined), 5.62%.
`CCn1c(C)c(C(=O)O)c2cc(OC)ccc21`: the max response was 6.15%.

The target in another assay is Thyrotropin receptor (Homo sapiens) (UniProt P16473). The description is as above. To be noted: HEK293 TSHR-CNG cells, membrane potential dye, cAMP; series mostly up to 25.6 µM.
Chain of Thyrotropin receptor (Homo sapiens) (P16473 whole entry, looked up): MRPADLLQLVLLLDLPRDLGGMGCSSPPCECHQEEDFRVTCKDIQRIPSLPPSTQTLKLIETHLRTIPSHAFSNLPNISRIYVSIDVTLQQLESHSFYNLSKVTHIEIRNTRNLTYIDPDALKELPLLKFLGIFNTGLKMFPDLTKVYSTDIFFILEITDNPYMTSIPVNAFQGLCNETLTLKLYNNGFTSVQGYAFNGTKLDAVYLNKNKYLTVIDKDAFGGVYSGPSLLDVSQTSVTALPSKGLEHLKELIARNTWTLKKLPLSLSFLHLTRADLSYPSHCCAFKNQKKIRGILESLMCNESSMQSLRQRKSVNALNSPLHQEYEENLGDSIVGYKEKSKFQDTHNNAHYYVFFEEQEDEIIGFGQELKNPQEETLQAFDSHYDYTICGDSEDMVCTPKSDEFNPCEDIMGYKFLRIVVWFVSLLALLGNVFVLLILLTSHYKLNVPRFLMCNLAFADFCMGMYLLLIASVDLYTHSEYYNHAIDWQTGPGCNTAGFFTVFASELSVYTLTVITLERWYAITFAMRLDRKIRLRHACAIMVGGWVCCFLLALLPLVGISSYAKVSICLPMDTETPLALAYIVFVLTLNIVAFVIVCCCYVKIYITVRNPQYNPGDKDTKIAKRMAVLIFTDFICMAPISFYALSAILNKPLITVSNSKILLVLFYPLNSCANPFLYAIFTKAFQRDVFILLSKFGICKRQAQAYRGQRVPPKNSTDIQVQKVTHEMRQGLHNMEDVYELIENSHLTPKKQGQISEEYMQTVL
Description: as §1, §2
With `O=c1[nH]c(=O)n(Cc2ccco2)c(O)c1C=NC1CC1`, the Potency entry is “inactive”.
For `CN(C)c1ccc(CN2CC=C(c3ccc(F)cc3)CC2)cc1`, the Potency result was “inactive”.
On the same count and under the same terms, in the case of `C=CCN1C(=O)C2(C(C(=O)OCC)=C(N)Oc3c2c(=O)oc2ccccc32)c2ccccc21` (centres undefined) it was 5.01 µM (active); in that of `O=C(Nc1nc2ccccc2n1CCN1CCCC1)c1ccc(Cl)cc1`, “inactive”.
The same measure, in the same setting: in the case of `CCOC(=O)C1=C(C)OC(N)=C(C(=O)OC)C12C(=O)Nc1ccc(Br)cc12` (centres undefined) it was “inactive”; in that of `CCC(=NCC1CCCO1)c1c(O)n(Cc2ccccc2)c(=O)[nH]c1=O` (centres undefined), “inactive”; in that of `CCn1c(C)c(C(=O)O)c2cc(OC)ccc21`, “inactive”.
